Screens deposited in PubChem by National Center for Advancing Translational Sciences (NCATS).
Shown are actives, neighbours in structure and some others; about 2.4% of the full set was active somewhere.
FEN1 inhibitor = blocks human flap endonuclease 1; 390,000 tested, 0.35% active; P39748; Potency, µM (series often up to 114 µM), for the others: top-dose activity change, negative = inhibition, usual class: inhibitors; Recombinant FEN1 flap cleavage, fluorescence, 15 min; note: % is set by controls: 0 for no effect and ±100 for the full control effect; nearly all actives have a fitted effect of over 65% in size
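FEN1 at 10 nM preincubated with compounds 15 min at room temperature, then flap DNA substrate added at 50 nM final. Signal read at 0 and 15 min; concentration-response fitted with four-parameter Hill equation.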
POLI inh = DNA polymerase iota (human) inhibition; Q9UNA4; Pol iota fluorescent replication assay, 10 min; Potency, µM (top dose mostly 115 µM), inactives show at the top dose activity, negative = inhibition, actives largely listed as inhibitors; 390,000 tested, 1% active; AID 588590
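Fluorescent replication assay read twice, at 0 min and 10 min after adding 50 nM (final) substrate. Enzyme (10 nM) and compounds were first incubated 15 min at room temperature; enzyme-free buffer wells were negative controls.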
Pol eta inh-1 = blocks human DNA polymerase eta activity | Q9Y253 | recombinant Pol eta, fluorescent DNA replication assay | Potency, µM (top dose mostly 114 µM), inactives show at the top dose activity change, negative = inhibition, usual class: inhibitors | 390,000 tested, 1.2% active; note: % is set by controls: 0 for no effect and ±100 for the full control effect
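Fluorescent replication assay: 50 nM final substrate added after a 15 min room-temperature compound preincubation with 10 nM enzyme. Signal taken at 0 min and again at 10 min.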
Pol beta inh = blocks human DNA polymerase beta activity; Pol beta primer extension/strand displacement, fluorescence kinetic; Potency, µM (titrated, usually from 114 µM), for the others: at the top dose activity change, negative = inhibition, actives largely listed as inhibitors; P06746; AID 485314; 340,000 tested, 1.3% active; note: % is set by controls: 0 for no effect and ±100 for the full control effect
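Pol beta (10 nM) was preincubated with compound for 15 min at room temperature. The reaction was then started with 50 nM substrate and read immediately and after a further 10 min at room temperature.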
PGK inhibitor = T. brucei PGK inhibition | P07378 | Potency, µM (doses to about 57.5 µM), without a hit: at the top dose activity change, negative = inhibition, usual class: inhibitors | PGK/GAPDH coupled, Kinase-Glo luminescence, 60 min | 380,000 tested, 0.043% active; note: % is set by controls: 0 for no effect and ±100 for the full control effect; nearly all actives have a fitted effect of over 60% in size
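Luminescent ATP detection (Kinase-Glo Plus) follows a 60-minute room-temperature incubation, with wells lacking PGK as controls. Buffer: 100 mM TEA (pH 7.6), 5 mM MgCl2, 0.01% Tween-20. Coupling enzyme GAPDH (100 nM final) supplies unstable 1,3-BPG in-well.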
Pol kappa inh-1 = blocks human DNA polymerase kappa activity | Q9UBT6 | purified Pol kappa, fluorescent DNA synthesis assay, 10 min | Potency, µM (series often up to 107 µM), for the others: at the top dose activity, negative = inhibition, hits mostly inhibitors | 400,000 tested, 0.53% active | AID 588579; note: % is set by controls: 0 for no effect and ±100 for the full control effect
Target sequence (Q9UBT6 whole entry, looked up): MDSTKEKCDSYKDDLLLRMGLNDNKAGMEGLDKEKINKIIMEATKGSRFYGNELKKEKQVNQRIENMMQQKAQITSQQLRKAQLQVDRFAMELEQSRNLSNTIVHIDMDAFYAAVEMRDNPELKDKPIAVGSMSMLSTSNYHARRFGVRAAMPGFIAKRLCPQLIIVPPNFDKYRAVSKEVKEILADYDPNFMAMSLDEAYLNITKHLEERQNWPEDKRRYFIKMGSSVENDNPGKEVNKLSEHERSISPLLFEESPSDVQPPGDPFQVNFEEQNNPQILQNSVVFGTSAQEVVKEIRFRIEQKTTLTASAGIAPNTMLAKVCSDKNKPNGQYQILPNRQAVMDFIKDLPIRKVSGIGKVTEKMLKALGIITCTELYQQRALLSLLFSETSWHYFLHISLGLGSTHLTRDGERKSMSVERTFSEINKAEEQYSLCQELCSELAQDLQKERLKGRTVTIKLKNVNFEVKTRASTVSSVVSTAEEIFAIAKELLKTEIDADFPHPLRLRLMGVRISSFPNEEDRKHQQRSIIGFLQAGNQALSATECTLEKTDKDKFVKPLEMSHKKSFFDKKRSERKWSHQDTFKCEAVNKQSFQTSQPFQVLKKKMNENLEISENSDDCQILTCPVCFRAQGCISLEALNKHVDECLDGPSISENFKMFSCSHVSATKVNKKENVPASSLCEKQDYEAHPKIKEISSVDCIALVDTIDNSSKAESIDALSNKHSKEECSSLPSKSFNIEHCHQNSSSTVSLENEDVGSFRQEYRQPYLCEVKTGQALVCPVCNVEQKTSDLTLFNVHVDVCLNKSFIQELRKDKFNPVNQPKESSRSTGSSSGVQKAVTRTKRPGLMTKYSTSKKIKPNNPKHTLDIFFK
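50 nM final substrate added after 15 min RT preincubation of 10 nM Pol kappa with compound; fluorescence read at 0 and 10 min.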
TbPGK inh = TbPGK inhibition, hit validation | 500 tested, 79% active | shares compounds with Pol kappa inh-1 | Potency, µM (titrated, usually from 57.5 µM), for the others: at the top dose activity change, negative = inhibition, hits mostly inhibitors | TbPGK coupled GAPDH assay, Kinase-Glo luminescence; note: % is set by controls: 0 for no effect and ±100 for the full control effect; nearly all actives have a fitted effect of over 65% in size
Pol iota confirm = Inhibitors of human DNA polymerase iota, confirmation. AID 720496. Pol iota primer extension, TAMRA/BHQ fluorescence. 1,500 tested, 77% active. Potency, µM, usual class: inhibitors. shares compounds with Pol kappa inh-1
Pol kappa inh-2 = confirmation of human DNA polymerase kappa inhibitors; shares compounds with Pol eta inh-1; purified Pol-kappa, fluorescent strand-displacement substrate; Potency, µM, hits mostly inhibitors; 920 tested, 76% active
Pol eta inh-2 = confirmation of human DNA polymerase eta inhibitors | shares compounds with Pol eta inh-1 | 2,600 tested, 64% active | Potency, µM, usual class: inhibitors | Pol eta primer extension, TAMRA/BHQ fluorescence, 10 min
Active calls of the source: *; ? = inconclusive; . = not tested or not shown; [ ] = another dose, or the depositor's remark. Calls come from the whole dose curve; as a rule, active = well fitted curve in the direction sought with a large enough effect; inconclusive = small, poorly fitted or top-dose-only effect, or another doubt; inactive = no such curve, though single readings can be large; an effect the other way counts as inactive or inconclusive. Potency is the fitted concentration of half-maximal effect.

SMILES	FEN1 inhibitor	POLI inh	Pol eta inh-1	Pol beta inh	PGK inhibitor	Pol kappa inh-1	Pol iota confirm	Pol kappa inh-2	Pol eta inh-2	others
C[C@H]1O[C@@H](O[C@H]2[C@@H](O)C[C@H](O[C@H]3[C@@H](O)C[C@H](O[C@H]4CC[C@]5(C)C6CC[C@]7(C)[C@@H](C8=CC(=O)OC8)CC[C@]7(O)C6CC[C@@H]5C4)O[C@@H]3C)O[C@@H]2C)C[C@H](O)[C@@H]1O (stereo not given in full)	.	.	.	.	.	-5.5%[19.4 µM]	.	.	.
O=C1NC(=O)N(Cc2ccc(F)cc2)C(=O)/C1=C\c1ccoc1	?	14.1µM*	22.4µM*	?	-23.5%	25.1µM*	18.9*	16.8*	30.1*
C=C1C(=O)O[C@@H]2C[C@@H](C)[C@@H]3C=CC(=O)[C@@]3(C)[C@@H](OC(=O)CC(=O)O[C@H]3[C@@H]4C(=C)C(=O)O[C@@H]4C[C@@H](C)[C@@H]4C=CC(=O)[C@]43C)[C@H]12	?	4.47µM*	7.94µM*	20µM*	?	35.5µM*	18.9*	.	16.9*
O=C1NC(=O)C(=Cc2ccco2)C(=O)N1	?	?	8.91µM*	.	11.2µM*	39.8µM*	67*	21.2*	30.1*	TbPGK inh=3.66µM*
CC(=O)N1CCN(c2ccc(OC[C@@H]3CO[C@@](Cn4ccnc4)(c4ccc(Cl)cc4Cl)O3)cc2)CC1	1.7%	-16.3%	.	.	.	-13.7%	.	.	.
CN(C)c1c([N+](=O)[O-])cc(N2C(=O)C=CC2=O)cc1[N+](=O)[O-]	-1.1%	?	-16.9%	.	-0.1%	-37.1%	.	.	.
COc1ccccc1CNC(=O)CCNS(=O)(=O)c1ccc2c(c1)oc(=O)n2C	-11.1%	10.7%	-3.9%	41.2%	-0.5%	-1.9%	.	.	.
NCC(CC(=O)O)c1ccc(Cl)s1 (stereo not given)	.	.	.	.	.	6.6%[19.4 µM]	.	.	.
Cn1cccc1/C=C1\C(=O)NC(=O)N(Cc2ccco2)C1=O	?	7.94µM*	10µM*	14.1µM*	?	22.4µM*	16.8*	.	16.9*
Cc1ccc(/C=C2\C(=O)NC(=O)N(CCc3ccc(F)cc3)C2=O)o1	?	?	-13.9%	-11.4%	.	-30.7%	.	.	.
Cc1cc(/C=C2/C(=O)NC(=O)N(c3ccccc3)C2=O)c(C)n1-c1ccc(F)cc1	0.6%	?	?	.	-10.7%	-17.7%	.	.	.
C=C1C(=O)O[C@H]2C[C@@H](C)[C@@H]3C=CC(=O)[C@@]3(C)C[C@H]12	1.1%	?	-12.1%	-1.1%	-8.9%	-1.2%	.	.	.
CCN(CCCl)c1cc(CN(C)C)cc(NC(=O)c2ccc(C(=O)Nc3cc(CN(C)C)cc(N(CC)CCCl)c3)cc2)c1	?	28.2µM*	11.2µM*	.	4.8%	?	23.8*	0.532*	.
Cc1cc(/C=C2\C(=O)NC(=O)N(c3ccc(F)cc3)C2=O)c(C)n1-c1ccc(C(=O)O)cc1	-5.6%	?	?	14.9%	-7.5%	-17.9%	.	.	.
Cc1cc(/C=C2\C(=O)NC(=O)N(c3ccc(Cl)cc3)C2=O)c(C)n1-c1sc2c(c1C#N)CCCC2	?	10µM*	20µM*	?	-13.5%	79.4µM*	75.2*	75.2*	30.1*
O=C(NC1CCCCC1)c1cn(CCN2CCOCC2)c2cc(Cl)ccc2c1=O	.	.	.	.	.	3.0%[60.1 µM]	.	.	.
